Values without a mark were called inactive. Active and inactive are the calls of the source. The call rests on the fitted dose curve; in most records, active means well fitted activation curve with a large enough effect; inconclusive means small, poorly fitted or top-dose-only effect; inactive means no such curve, though single readings can be large or run the other way.
Target: Cytochrome P450 3A4 (Homo sapiens) (UniProt P08684)
Test: qHTS Assay for Activators of Cytochrome P450 3A4 (AID 885); further: nearly all actives have a fitted effect of over 65% in size
Conditions: recombinant CYP3A4, Luciferin-PPXE luminescence, 60 min; series mostly up to 57.1 µM; activity change, positive = activation: at the top concentration
Description: NIH Molecular Libraries Screening Centers Network [MLSCN]
NIH Chemical Genomics Center [NCGC]
The P450 gene superfamily is involved in the metabolism and clearance of xenobiotics. This assay used human CYP3A4 to measure the dealkylation of luciferin-6' phenylpiperazinylyl (Luciferin-PPXE; […]) to luciferin. The luciferin is then measured by luminescence after the addition of a luciferase detection reagent. Luciferin-PPXE concentration in the assay was equal to its KM for CYP3A4. Inhibitors and some substrates limit the production of luciferin, and decrease measured luminescence; activators increase the production of luciferin and luminescence.
NCGC Assay Protocol Summary:
Two uL of enzyme and substrate mix (final concentrations: 20nM CYP3A4, 25uM Luciferin-PPXE, 200mM KPO4) were dispensed into a white, solid bottom 1536-well microtiter plate. 23nL of compound was transferred by a pin tool. The plate was incubated at RT for 10 min. Two uL of an NADPH regeneration solution (Promega supplied reagent) was dispensed and the reaction was allowed to continue for 60 min at RT. Then the reaction was stopped by reconstituted luciferin detection buffer. After another 20 min of incubation the plate was read on the ViewLux (Perkin Elmer) at 60 sec exposure and 2x2 binning. This protocol was carried out with Promega-Glo reagents and further information can be found at http://www.promega.com/tbs/tb325/tb325.pdf. Data were normalized to the to AC100 inhibition (57 uM ketoconazole).
Keywords: P450, CYP2D6, Luciferase, MLSMR, MLSCN, NIH Roadmap, qHTS, NCGC
Potency means the concentration at half of the fitted maximal effect.

Cytochrome P450 3A4 (Homo sapiens), sequence (P08684 whole entry, looked up): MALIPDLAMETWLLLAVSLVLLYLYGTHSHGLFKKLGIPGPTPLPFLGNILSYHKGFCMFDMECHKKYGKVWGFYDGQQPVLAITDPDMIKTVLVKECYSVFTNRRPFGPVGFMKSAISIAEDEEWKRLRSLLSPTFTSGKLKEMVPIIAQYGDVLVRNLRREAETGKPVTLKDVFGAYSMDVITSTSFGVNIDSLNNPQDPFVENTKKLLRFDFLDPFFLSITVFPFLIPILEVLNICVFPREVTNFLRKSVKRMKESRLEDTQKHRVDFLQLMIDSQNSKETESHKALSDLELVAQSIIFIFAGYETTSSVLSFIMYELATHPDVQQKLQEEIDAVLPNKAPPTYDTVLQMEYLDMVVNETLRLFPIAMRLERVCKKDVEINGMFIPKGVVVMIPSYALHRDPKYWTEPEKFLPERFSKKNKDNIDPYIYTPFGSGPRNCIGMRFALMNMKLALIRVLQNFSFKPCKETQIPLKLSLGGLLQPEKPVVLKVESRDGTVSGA

Row | SMILES | activity change, positive = activation | Potency
1 | O=C(CCc1ccc(O)cc1)c1c(O)cc(O)cc1O[C@H]1OC(CO)C(O)C(O)C1O (stereo not given in full) | -32.4% | 
2 | COc1ccc2c(c1)OCC(Cc1ccc(O)c(OC)c1)C2=O (stereo not given) | -96.4% | 
3 | CC1(C)CCC2(C(=O)O)CC[C@]3(C)C(=CCC4[C@]5(C)CCC(O)C(C)(C)C5C(O)C[C@]43C)C2C1 (stereo not given in full) | -49.2% | 
4 | COc1cccc(-c2nc(NCCc3c[nH]c4ccc(OC)cc34)c3ccccc3n2)c1 | -83.3% | 
5 | c1ccc2c(c1)CCCc1cc(NCCN3CCOCC3)nnc1-2 | -34.1% [at 25.6 µM] | 
6 | COc1ccc(/C=C/C(=O)c2ccc(O)cc2O)cc1 | -89.5% | 
7 | Clc1ccc([C@H](Cn2ccnc2)OCc2csc3c(Cl)cccc23)c(Cl)c1 | -86.8% [at 25.6 µM] | 
8 | CC1CC[C@@]23CCC4(C)[C@@]5(C)CCC6C(C)(C)C(O)CC[C@@]6(C)C5C=C[C@@]4(OC2=O)C3C1C (stereo not given in full) | -81.5% | 
9 | COC(=O)CC1C(C)(C)C(=O)C2CC3=C4CC(=O)OC(c5ccoc5)[C@]4(C)CCC3[C@@]1(C)C2=O (stereo not given in full) | -67.5% | 
10 | CC1=CCc2c(cc3oc(C)cc(=O)c3c2O)OC1 | -69.1% | 
11 | CC(=O)OCC(=O)[C@]1(O)C(C)CC2C3CCC4=CC(=O)C=C[C@@]4(C)[C@]3(F)C(O)C[C@@]21C (stereo not given in full) | -34.1% | 
12 | CC(C)/C(O)=C1/C(=O)OC(c2ccoc2)[C@@]2(C)C(O)C(O)[C@@]34OC5(C)OC67CC(C)(C(O)[C@@]6(O)C(O)[C@@]3(O5)C12)C(CC(=O)O)[C@@]74C (stereo not given in full) | -88.4% | 
13 | COc1cc2c(cc1OC)-c1cc3ccc(OC)c(OC)c3c[n+]1CC2 | -30.5% | 
14 | CC(=O)OC[C@@]1(O)C[C@]23CCC4c5ccoc5CC[C@@]4(C)C2CCC1C3 (stereo not given in full) | -40.7% | 
15 | N#Cc1cccc(-c2cncnc2-n2ccnc2)c1 | -93.3% | 
16 | C#CCCCCCCCCCCCC(O)CC(O)CO (stereo not given) | -51.6% | 
17 | CS(=O)(=O)Nc1cccc(-c2nc(Nc3ccc(F)cc3)c3ccccc3n2)c1 | -108% | 
18 | CC1(C)CC2C1CCC1(C)OC2(C)CCC1O (stereo not given) | -56.9% | 
19 | CC(=O)Oc1cc2c(c(C)c1OC(C)=O)CC=C1[C@]3(C)CC[C@]4(C)CC[C@@](C)(C(=O)O)CC4[C@]3(C)CC[C@]12C (stereo not given in full) | -50.8% | 
20 | CC(=O)OC1CCC2(C)C3=C(CCC2C1(C)C)[C@]1(C)CCC(C(C)CCC=C(C)C)[C@]1(C)CC3 (stereo not given in full) | -65.9% | 

Row | SMILES | activity change, positive = activation | Potency
21 | C#C[C@@]1(OC(C)=O)CC[C@@H]2[C@@H]3CCC4=C[C@@H](OC(C)=O)CC[C@H]4[C@H]3CC[C@]21C |  | 5.01 µM (active)
22 | COc1ccc2c(c1)OC1(O)COc3cc(OC)c(OC)cc3C1=C2 (stereo not given) | -82.7% | 
23 | CC[C@@H]1OC(=O)[C@H](C)[C@H](O[C@@H]2C[C@](C)(OC)[C@H](O)[C@H](C)O2)[C@H](C)[C@H](O[C@@H]2O[C@@H](C)C[C@@H](N(C)C)[C@@H]2O)[C@](C)(O)C[C@H](C)C(=NOCOCCOC)[C@H](C)[C@H](O)[C@]1(C)O | -44.6% [at 25.6 µM] | 
24 | CCN(CC)Cc1ccc(Nc2ccnc3cc(Cl)ccc23)cc1O |  | 7.94 µM (active)
25 | C=C[C@](C)(O)CCC1C(=C)CC(O)C2C(C)(C)CCCC12C (stereo not given in full) | -71.4% | 
26 | CCCc1cc(OC)c2c(c1)OCO2 | -65% | 
27 | O=c1cc(-c2cccc(O)c2)oc2cc(O)ccc12 | -74.5% | 
28 | CC(=O)CC(=O)[C@@]1(O)CC[C@@H]2[C@@H]3C=C(C)C4=CC(=O)CC[C@@H]4[C@H]3CC[C@]21C |  | 2.51 µM (active)
29 | COc1c(OC)c2occc2c2oc(=O)ccc12 | -82.1% | 
30 | CC[C@H](C(=O)[C@H](C)[C@H](O)[C@H](C)CCc1ccc(C)c(O)c1C(=O)O)[C@H]1O[C@](CC)([C@@H]2CC[C@@](O)(CC)[C@H](C)O2)C[C@H]1C | -62% [at 25.6 µM] | 
31 | C=C1CCC2C(CC2(C)C)C(=C)CC/C1=N/O (stereo not given) | -42.4% | 
32 | CC(C)=CCC/C(C)=C/COc1ccc2ccc(=O)oc2c1 | -37.5% | 
33 | CC(=O)OC1CC(O)C(C)(C)C2CC(OC(C)=O)[C@]3(C)C(CC[C@@]4(C)C(c5ccoc5)OC(=O)C5OC534)[C@]12C (stereo not given in full) | -97.8% | 
34 | Nc1ccn([C@@H]2O[C@H](CO)[C@@H](OP(=O)(O)O)[C@H]2O)c(=O)n1 | -48.7% | 
35 | CC(=O)OC1CC(OC(C)=O)[C@]2(C)C(CC(=O)[C@]3(C)C2CC[C@@]2(C)C(c4ccoc4)OC(=O)C4O[C@@]423)C1(C)C (stereo not given in full) | -92.5% | 
36 | COC(=O)c1c(C)cc(OC)cc1O | -35.8% | 
37 | COc1c(O)cc2c(-c3ccccc3)cc(=O)oc2c1OC | -40.7% | 
38 | O=c1c(O)c(-c2ccccc2)oc2cccc(O)c12 | -32.7% | 
39 | CC(C)=CCOc1cc2oc(=O)ccc2cc1O | -65.1% | 
40 | COC(=O)CC1C(C)(C)C2(O)OC34CC2C(=O)[C@@]1(C)C3CC[C@]1(C)C4=CC(=O)OC1c1ccoc1 (stereo not given in full) | -46.9% | 
